Source: PubChem BioAssay (National Center for Advancing Translational Sciences (NCATS))
In the library only some 5.7% were active in any assay of this set; here they are far more common.
PI5P4K alpha inh = qHTS for Inhibitors of phosphatidylinositol 5-phosphate 4-kinase (PI5P4K); AID 652105, 2013; max response, %; actives 1.2% (n = 330,000); PI5P4Kalpha enzyme, ADP-Glo luminescence, 60 min; active compounds read low; Phosphatidylinositol 5-phosphate 4-kinase type-2 alpha (Homo sapiens), P48426; active means max response of -50% or lower; inconclusive means between -30% and -50%; inactive means -30% or higher; further: value at the top dose of about 77 µM; on the % scale 0 is the no-effect control and ±100 the full control effect
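PI5P4Kalpha ADP-Glo assay; 5 microM ATP final; 60 min RT reaction; HEPES pH 7.4/EGTA/CHAPS, 5% DMSO; controls lacking substrate or enzyme; luminescent end-point.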
HP1b chromo inh = HTS for Inhibitors of HP1-beta Chromodomain Interactions with Methylated Histone Tails. Chromobox protein homolog 1 (Homo sapiens), P83916. AlphaScreen HP1-beta / biotin-H3K9me3 peptide binding. Potency, µM (series often up to 114 µM), without a hit: top-dose activity change, negative = inhibition, usual class: inhibitors. actives 0.56% (n = 390,000); further: potency means the concentration at half of the fitted maximal effect; nearly all actives have a fitted effect of over 70% in size
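HP1-beta protein (50 nM final) preincubated 30 min at room temperature with biotinylated H3(1-18)K9me3 peptide (50 nM) in PBS pH 7.4, 0.01% Tween-20, then compound added for 30 min. AlphaScreen streptavidin donor/nickel chelate acceptor beads (10 ug/mL final), 30 min dark, luminescence read.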
JMJD2E inh = qHTS Assay for Inhibitors of Human Jumonji Domain Containing 2E (JMJD2E); JMJD2E catalytic domain, FDH-coupled NADH fluorescence (FDH is formaldehyde dehydrogenase); Potency, µM (highest dose often 57.1 µM), inactives show top-dose activity change, negative = inhibition, hits mostly inhibitors; actives 1.6% (n = 230,000); Lysine-specific demethylase 4E (Homo sapiens), B2RXH2; active means well fitted inhibition curve with a large enough effect, not every such curve was filed as active; inconclusive means small, poorly fitted or top-dose-only effect, or another doubt; inactive means no such curve, though single readings can be large or run the other way;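 further: potency means the concentration at half of the fitted maximal effect; 0% = wells with enzyme and -100% = buffer wells without enzyme; nearly all actives have a fitted effect of over 50% in size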
L3MBTL1 block = qHTS Assay for the Inhibitors of L3MBTL1; AID 485360, 2010; AlphaScreen L3MBTL1–H3K9me1 peptide binding; Potency, µM (top dose mostly 57.1 µM), inactives show at the top dose activity, negative = inhibition, most hits filed as inhibitors; actives 0.66% (n = 230,000); further: potency means the concentration at half of the fitted maximal effect; on the % scale 0 is the no-effect control and ±100 the full control effect; nearly all actives have a fitted effect of over 60% in size
Target sequence (Q9Y468 whole entry, looked up): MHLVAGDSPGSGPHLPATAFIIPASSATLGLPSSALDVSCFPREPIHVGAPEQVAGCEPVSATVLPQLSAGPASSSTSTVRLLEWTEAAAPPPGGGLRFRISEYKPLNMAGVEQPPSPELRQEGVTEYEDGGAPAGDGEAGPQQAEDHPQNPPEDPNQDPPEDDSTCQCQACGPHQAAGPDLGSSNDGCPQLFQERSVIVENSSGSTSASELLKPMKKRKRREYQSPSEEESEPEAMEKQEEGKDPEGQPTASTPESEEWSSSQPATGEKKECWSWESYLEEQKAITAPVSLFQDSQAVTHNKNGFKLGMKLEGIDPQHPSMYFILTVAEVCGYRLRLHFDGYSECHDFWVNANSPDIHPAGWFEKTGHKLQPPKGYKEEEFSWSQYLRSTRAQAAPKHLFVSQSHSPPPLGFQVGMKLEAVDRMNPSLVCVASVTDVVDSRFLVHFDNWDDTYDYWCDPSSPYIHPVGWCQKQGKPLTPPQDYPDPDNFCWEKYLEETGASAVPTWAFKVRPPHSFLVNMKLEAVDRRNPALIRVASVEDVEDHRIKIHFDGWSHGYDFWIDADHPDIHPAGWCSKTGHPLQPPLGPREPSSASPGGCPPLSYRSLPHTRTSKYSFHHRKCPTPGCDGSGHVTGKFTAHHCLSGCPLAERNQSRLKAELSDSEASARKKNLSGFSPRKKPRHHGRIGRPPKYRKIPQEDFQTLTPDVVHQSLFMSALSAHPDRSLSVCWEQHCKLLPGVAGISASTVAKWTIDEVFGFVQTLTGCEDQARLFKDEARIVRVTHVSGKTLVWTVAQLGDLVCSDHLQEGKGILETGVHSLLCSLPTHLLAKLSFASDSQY
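AlphaScreen assay: L3MBTL1 (50 nM final) was preincubated 30 min at room temperature with biotinylated H3(1-15)K9me1 peptide (75 nM final), then 30 min with library compounds; streptavidin donor and nickel chelate acceptor beads (10 ug/mL final) added, 30 min dark.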
BAZ2B inh = qHTS Assay for Inhibitors of BAZ2B; Potency, µM (top dose mostly 114 µM), for inactives: at the top dose activity change, negative = inhibition, most hits filed as inhibitors; actives 4.4% (n = 360,000); AlphaScreen BAZ2B-H3K14Ac peptide displacement; AID 504333, 2011; further: potency means the concentration at half of the fitted maximal effect; on the % scale 0 is the no-effect control and ±100 the full control effect; nearly all actives have a fitted effect of over 60% in size
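BAZ2B (50 nM) with biotin-H3(5-23)K14Ac peptide (50 nM) in PBS pH 7.4, 0.01% Tween-20, preformed 30 min, then compound 30 min at room temperature; top concentration 110uM. AlphaScreen streptavidin donor/nickel chelate acceptor beads (10 ug/mL final), 20 min dark, signal read.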
JMJD2A Tudor = qHTS Assay for Inhibitors of JMJD2A-Tudor Domain | Potency, µM (titrated, usually from 114 µM), without a hit: at the top dose activity change, negative = inhibition, usual class: inhibitors | AID 504339, 2011 | actives 4.4% (n = 390,000) | AlphaScreen JMJD2A-Tudor / H3K4me3 peptide binding; further: potency means the concentration at half of the fitted maximal effect; on the % scale 0 is the no-effect control and ±100 the full control effect; nearly all actives have a fitted effect of over 50% in size
* = called active by the depositor; ? = inconclusive; nt = not tested or not shown; [ ] = another dose, or the depositor's remark. Unless noted, the call rests on the fitted dose curve; in most records, active means well fitted inhibition curve with a large enough effect; inconclusive means small, poorly fitted or top-dose-only effect; inactive means no such curve, though single readings can be large or run the other way.

SMILES | PI5P4K alpha inh | HP1b chromo inh | JMJD2E inh | L3MBTL1 block | BAZ2B inh | JMJD2A Tudor
CN(Cc1cccc(F)c1)CC(O)COCc1ccccc1Cl (stereo unspecified) | -4 | ? | ? | nt | nt | 22µM*
O=[N+]([O-])c1cccc(C2CC(c3ccccc3)=NN2c2ccccc2)c1 (stereo unspecified) | -6 | ? | nt | -28% | ? | 28µM*
C[C@@H]1C[C@](C)(C(=O)c2ccco2)C=C1c1ccco1 | nt | nt | -9% | nt | nt | nt
CN(C)c1ccc(O)c2c1CC1CC3[C@@H](N(C)C)C(=O)C(C(N)=O)C(=O)[C@]3(O)C(=O)C1C2=O (stereo partly specified) | -8 | 16% | nt | nt | nt | 8.9µM*
Cc1ccc(NC(=O)CN(C)CC(=O)Nc2ccc(N3CCOCC3)cc2)cc1F | 2 | ? | 3% | -3% | 18µM* | 7.9µM*
O=c1cc(O)n(-c2ccccc2)c(=S)[nH]1 | ? | -5% | -11% | 9% | 1% | -20%[11.4 µM]
COc1cc(/C=c2\s/c(=C\C(=O)C(C)(C)C)[nH]c2=O)cc(OC)c1OC | 8 | 24% | 5% | -6% | ? | -20%
CC(NC(=O)COC(=O)c1cc([N+](=O)[O-])ccc1N1CCOCC1)c1ccc(F)cc1 (stereo unspecified) | ? | 9% | nt | -9% | 50µM* | ?
CCCCCc1c2c(cc(O)c1C(=O)O)OC(=O)c1c(cc(OC)cc1C(=O)CCCC)O2 | ? | 22% | -3% | -13% | 79µM* | -31%
CCOc1ccc(-n2nc3ccc(NC(=O)COc4ccccc4C)cc3n2)cc1 | nt | 14% | nt | nt | 0% | -10%
O=C1[C@H]2[C@H](C=CC[C@H]2C(=O)N2CCOCC2)CCN1Cc1ccccc1 | 9 | 29% | nt | nt | nt | -15%
CC[C@H](C)[C@@H](C(=O)NCCCCCCCCCCC(=O)N1CCNCC1)n1cc(CCCCN=C(N)N)nn1 | 10 | 31% | nt | 2% | -3% | -12%
CS(=O)(=O)N(CC(=O)N1CCN(Cc2ccc3c(c2)OCO3)CC1)Cc1ccc(Cl)cc1 | nt | 7% | 1% | nt | 56µM* | -27%
O=C(NNC(=O)c1ccccc1F)c1ccc2nc[nH]c2c1 | -7 | 33% | nt | nt | ? | -14%
O=C1C2CC=C(Cl)CC2C(=O)N1CCN1CCOCC1 (stereo unspecified) | -4 | 34% | 1% | nt | 4% | 6%
O=C(c1cccs1)N1CCN(Cc2ccccc2[N+](=O)[O-])CC1 | -15 | ? | ? | 0% | 56µM* | ?
CCOC(=O)c1ccc(N2N=C(C)/C(=C/C=C/c3ccco3)C2=O)cc1 | -11 | ? | -21% | 32µM* | 6.3µM* | ?
CCOc1ccc(NC(=O)CCc2nnc3n(C)c(=O)c4sccc4n23)cc1 | nt | 14% | nt | nt | -9% | -13%
Cc1cccc(C(=O)Nc2ccc(OCc3cc(=O)n4ccsc4n3)cc2)c1 | nt | 20% | nt | nt | -3% | -11%
O=C(NC1CC1)c1cccc(NC(=O)c2cn3ccccc3n2)c1 | 2 | -5% | nt | -3% | 4% | 40µM*
COc1cccc(C2C(C(=O)Nc3ccccc3OC)=C(C)Nc3nc4ccccc4n32)c1 (stereo unspecified) | nt | 39% | nt | nt | -21% | -27%
Cn1nc2sc3ccccc3n2c(=O)c1=O | -5 | 17% | ? | 55% | -3% | -7%
Clc1ccc(C=NN2CCCCCC2)cc1 | 11 | -33% | nt | nt | nt | 35µM*
O=C(CN1CCN(c2ccc(Cl)cc2)CC1)NCc1ccccc1 | 9 | 28% | 0% | -3% | -8% | -22%
O=C(COCc1cc(-c2cccs2)on1)NCc1ccc(Cl)cc1 | nt | -9% | nt | nt | 1% | -11%
SMILES | PI5P4K alpha inh | HP1b chromo inh | JMJD2E inh | L3MBTL1 block | BAZ2B inh | JMJD2A Tudor
CCc1cc2c(NCc3ccco3)ncnc2s1 | -20 | 5% | ? | -5% | 56µM* | ?
Cc1ccc(CSCC(=O)NCc2ccc(F)cc2)cc1 | 0 | 26% | 8% | nt | 4% | -9%
C/C(CC1CC(C)(C)OC1=O)=N\NC(N)=S (stereo unspecified) | 1 | 7% | ? | 0% | ? | 7.1µM*
COc1cccc(CNC(=O)C2CCN(c3nnc(-n4c(C)ccc4C)s3)CC2)c1OC | nt | 25% | nt | nt | -20% | -31%
NC(=O)c1ccc(N=Cc2ccc([N+](=O)[O-])s2)cc1 | -28 | -24% | 22µM* | 13µM* | -6% | -24%
Cc1noc(C)c1NC(=O)N(C)C[C@H]1Oc2ccc(NC(=O)c3ccncc3)cc2C(=O)N([C@H](C)CO)C[C@@H]1C | 2 | 56% | nt | 2% | nt | -8%
COc1cc(OC)c2ccc(=O)oc2c1C(CCN1CCCC1)c1ccc2c(c1)OCO2 (stereo unspecified) | -2 | 4% | ? | nt | -32% | -36%
CCc1ccc2[nH]c(=O)c(C(c3nnnn3CC3CCCO3)N3CCCc4ccccc43)cc2c1 (stereo unspecified) | nt | -16% | ? | nt | 50µM* | ?
Cc1ccc(S(=O)(=O)/N=C2/NC(=O)/C(=C\c3ccco3)S2)cc1 | -13 | 0% | -1% | -10% | -13% | -31%
CC(=O)c1ccc(N2C(=NC(=O)CCc3ccccc3)SC3CS(=O)(=O)CC32)cc1 (stereo unspecified) | 13 | 33% | nt | nt | -34% | -20%
CN(C)c1ccc(N=Nc2nc3ccccc3n2C)cc1 | -59* | 14µM* | -4% | nt | 2.8µM* | 10µM*
Fc1ccc(-n2[nH]nnc2=S)cc1N1CCCC1 | nt | ? | ? | -14% | ? | 79µM*
COc1cc(/C=C2\SC(=O)N(c3ccc(O)cc3)C2=O)cc(OC)c1OC | -1 | 25% | ? | -5% | -7% | -7%
COc1ccccc1-n1c(SCC(=O)c2ccc(O)cc2O)nc2cc([N+](=O)[O-])ccc21 | -27 | -17% | -5% | -12% | ? | 25µM*
N=C1/C(=C\c2ccc(SCc3ccco3)o2)C(=O)N=C2SC=NN12 | -58* | 0% | 28µM* | -29% | ? | ?
O=C(Cn1c(=O)nc(-c2ccccc2)c2ccccc21)NCCCc1ccccc1 | nt | 34% | nt | nt | 1% | -1%
CC1=C(C)CC(C(=O)NC2CCCC2)C(C(=O)O)C1 (stereo unspecified) | 8 | 44% | nt | nt | -12% | 0%
N[C@@H](Cc1ccc(O)c(I)c1)C(=O)O | nt | nt | 5% | 2% | 6% | nt
CC(=O)Nc1sc(N/N=C\c2ccc(O)cc2)nc1-c1cccs1 | -25 | ? | -10% | -4% | ? | 40µM*
COc1cc([N+](=O)[O-])cc(/C=N/NC(=O)C(O)(c2ccccc2)c2ccccc2)c1O | 1 | 18% | nt | -6% | ? | -28%
Cc1ccc(S(=O)(=O)CCC(=O)Nc2ccc3c(c2)OCO3)cc1 | 0 | 7% | -10% | -10% | 4% | -8%
O=C1C=C(Nc2ccccc2C(=O)O)c2ccccc2C1=O | ? | 16µM* | ? | nt | 35µM* | 22µM*
S=c1[nH]c(-c2ccccc2)cn1/N=C/c1ccccc1Br | -7 | -11% | -24% | -22% | ? | -27%
